High-throughput results: PubChem BioAssay, several laboratories
Hits are enriched below; roughly 3.1% of the tested compounds scored in any of these assays.
HSP90 refold inh – HSP90 refolding inhibition in rabbit reticulocyte lysate | AID 1789 | 290,000 compounds, 0.91% hits | luciferase refolding luminescence, 3 h | inhibition, % at 5.6 µM;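 active means inhibition above the screen-wide mean plus 3 SD, computed separately per campaign, cut at about 16% in these data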;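 further: 0% = DMSO wells and 100% = 60 µM geldanamycin wells; inhibitors lower the luminescence because luciferase stays unfolded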
HSF-1 act – increases HSF-1 driven luciferase reporter signal; 300,000 compounds, 1.7% hits; NIH3T3-HGL HSF-1 luciferase reporter, MG132, 8 h; 100% = twice DMSO control signal; activation, % at 9 µM;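 active means mean replicate activation of at least 50% with a set share of replicates each reaching 50%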;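 further: 0% = median of the neutral control wells and 100% = twice that signal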
ARNT-TACC3 inh – disruptors of human ARNT/TACC3 interaction | 390,000 compounds, 0.66% hits | inhibition, % at 9.99 µM | Q9Y6A5 | AID 623870 | AlphaScreen His-ARNT PAS-B/GST-TACC3 binding, luminescence; TACC3 fragment carries E629A point mutation;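 active means mean inhibition of replicates at least 50% and at least half of replicates each reaching 50%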;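 further: 0% = complete ARNT plus TACC3 wells and 100% = ARNT alone without TACC3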
HIF act – HIF pathway transcriptional activation; U2OS HRE-luciferase reporter, luminescence; normalized: DMSO 0%, desferrioxamine 100%; activation, % at 7.5 µM (by protocol); 300,000 compounds, 0.32% hits; AID 1910;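 active means mean activation of at least 10% of the iron chelator positive control signal, with at least half of replicates also reaching 10%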
HSF1 inh – HSF1 inhibition | NIH3T3-HGL HSE-luciferase, MG132-induced, luminescence 8 h; active compounds read low | activity change, negative = inhibition, % at 7.5 µM (by protocol) | 300,000 compounds, 0.77% hits | AID 2098;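 active means more than half of replicate wells show activity change below -50%, luminescence cut by over half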;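 further: luciferase reports HSF-1 transcriptional activity via heat shock element; 0% = median of DMSO wells and -100% = zero luminescence signal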
ARNT Alpha ctr-1 – interferes with AlphaScreen signal, flagging false ARNT-TACC3 hits. 1,200 compounds, 50% hits. His-ARNT PASB-GST AlphaScreen artifact counter-screen, luminescence. shares compounds with ARNT-TACC3 inh. AC50, µM (titrated, usually from 68 µM), without a hit: top-dose activity change, negative = signal decrease;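 active means every separate test run was called active for a drop in luminescence, with AC50 within twice the top valid dose, actives reach about 71 µM in these data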
ARNT Alpha ctr-2 – produces AlphaScreen artifacts in ARNT-TACC3 counter-screen | shares compounds with ARNT-TACC3 inh | 45 compounds, 70% hits | AID 720564 | AC50, µM | Dual-tagged His-ARNT PASB-GST AlphaScreen artifact counter-screen;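 active means luminescence drop, with half-maximal potency fitted within twice the sample's top valid dose, cut at about 70 µM in these data; inactive means the rest, including signal moving the wrong way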
Active calls of the source: *; / = no result given; + = active, no number; [ ] = dose if it differs, or a comment.

SMILES | HSP90 refold inh | HSF-1 act | ARNT-TACC3 inh | HIF act | HSF1 inh | ARNT Alpha ctr-1 | others
c1ccc(-c2nnc(-c3ccccn3)nc2N2CCC(c3ccccc3)C2)cc1 (stereo not drawn) | / | / | / | / | / | 4.8µM*
Nc1nonc1-n1nnc(C(=O)N/N=C/c2ccc(O)cc2)c1COc1ccc(F)cc1 | 0 | -8 | -3 | 0 | -3 | /
Cc1[nH][nH]c(=O)c1C(c1ccc(Cl)cc1)c1c(C)[nH][nH]c1=O | 0 | 3 | 18* | -1 | 4 | 5%
O=C(NN=C(c1ccccc1)c1ccccn1)c1ccccc1 | / | 19 | 57* | / | 19 | -21%
C[C@@H]1CN([C@H](C)CO)C(=O)c2cc(/C=C/c3ccccc3)cnc2O[C@H]1CN(C)S(=O)(=O)c1cccs1 | / | / | -10 | / | / | /
COc1ccccc1OCc1nc(C#N)c(NCCCn2ccnc2)o1 | 3 | -12 | 34* | -1 | -7 | -10%
O=C(N/N=C/c1c(O)ccc2ccccc12)c1ccc(CO)nc1 | -6 | 10 | 59* | 34* | -2 | 67µM*
Oc1ccc(/C=N/Nc2ccc(Cl)nn2)c(O)c1O | 2 | 6 | 55* | -2 | -5 | 4.5µM*
O=c1[nH]c(-c2ccccn2)nc2ccccc12 | -4 | 19 | 64* | 2 | -9 | -13%
CCCCOc1ccc(C(=O)Nc2cc(C)c(OCC(=O)N3CCOCC3)c(C)c2)cc1 | -3 | 4 | 1 | 2 | 3 | /
COc1ccc(S(=O)(=O)N(C)C[C@H]2OCCCC[C@H](C)Oc3ccc(NC(=O)C4CCCCC4)cc3C(=O)N([C@@H](C)CO)C[C@H]2C)cc1 | / | / | 6 | / | / | /
C[C@H]1CN([C@@H](C)CO)C(=O)c2cccc(NS(=O)(=O)c3ccc(F)cc3)c2O[C@@H]1CN(C)S(=O)(=O)c1ccc(F)cc1 | / | / | -2 | / | / | /
CCC(=O)N(C)C[C@H]1Oc2cc(C#CCC(C)C)ccc2S(=O)(=O)N([C@@H](C)CO)C[C@H]1C | / | / | 1 | / | / | /
COc1cccc(C(=O)Oc2c(CN3CCOCC3)cc(Cl)c3cccnc23)c1 | 1 | -23 | 78* | 0 | -21 | 58µM*
c1ccc(-c2cc(-c3ccccc3)n3ncnc3n2)cc1 | 1 | 4 | -8 | 1 | 6 | /
COc1ccc(-c2[nH]c(-c3ccc(C(=O)O)cc3)nc2-c2ccccc2)cc1 | -2 | 9 | / | 0 | 3 | /
Cc1ccc(S(=O)(=O)Nc2ccc3c(c2)C(=O)N([C@@H](C)CO)C[C@@H](C)[C@@H](CN(C)C(=O)Nc2cccc4ccccc24)OCCCC[C@@H](C)O3)cc1 | / | / | 33 | / | / | /
CCCCn1c(N)c(N(CCOC)C(=O)COC(=O)COc2c(C)cccc2C)c(=O)[nH]c1=O | / | -4 | -5 | 0 | 7 | /
O=C(NC[C@H]1[C@H](c2ccccc2)[C@H](CO)N1Cc1ccccn1)C1CCC1 | / | / | 38* | / | / | -14%[42 µM]
O=C(CSc1n[nH]c(-c2ccccn2)n1)Nc1ccc(Cl)cc1 | 1 | 39 | 68* | -1 | 2 | 32µM* | ARNT Alpha ctr-2=11*
Cc1noc(C)c1NC(=O)N(C)C[C@@H]1OCCCC[C@@H](C)Oc2ccc(NS(C)(=O)=O)cc2C(=O)N([C@@H](C)CO)C[C@H]1C | / | / | 7 | / | / | /
CCN1CCN(c2ccc(NC(=O)c3cccc(S(=O)(=O)N4CCCC4)c3)cc2)CC1 | / | / | 56* | / | / | -4%
Nc1nc(CN2CCN(Cc3ccccc3)CC2)nc(Nc2ccc3c(c2)OCCO3)n1 | -2 | -16 | 60* | 1 | 14 | -24%
CN(C)c1nc(-c2ccccn2)nnc1-c1ccccc1 | 4 | -19 | 64* | 105* | 3 | 1.1µM*
CCN(C(=O)COC(=O)c1c(C)nn(-c2ccccc2)c1C)C1CCS(=O)(=O)C1 (stereo not drawn) | 0 | 16 | -2 | 3 | -1 | /
SMILES | HSP90 refold inh | HSF-1 act | ARNT-TACC3 inh | HIF act | HSF1 inh | ARNT Alpha ctr-1 | others
c1ccc(-c2nnc(-c3ccccn3)nc2NCCCN2CCOCC2)cc1 | / | / | / | / | / | 1.1µM*
Cc1noc(C)c1NC(=O)N(C)C[C@@H]1OCCCC[C@H](C)Oc2ccc(NS(=O)(=O)c3cn(C)cn3)cc2C(=O)N([C@@H](C)CO)C[C@@H]1C | / | / | 0 | / | / | /
CCOC(=O)c1sc(NC(=O)c2ccccc2OC)nc1C | -3 | 22 | -5 | 3 | 16 | /
O=C(NN=C1CCCC1)c1ccc(O)cc1O | 4 | -54 | 48* | 0 | -35 | -6%
O=C(C[C@@H]1C[C@H]2c3cc(NC(=O)C4CCC4)ccc3O[C@H]2[C@H](CO)O1)NCc1cc(F)ccc1F | / | / | -9 | / | / | /
O=S(=O)(c1cccs1)n1nnc2ccccc21 | 3 | 20 | 5 | 0 | -8 | /
C[C@@H]1CCCCO[C@@H](CN(C)CC2CCCCC2)[C@H](C)CN([C@@H](C)CO)C(=O)c2cc(NC(=O)NC3CCCCC3)ccc2O1 | / | / | -8 | / | / | /
c1ccc(-c2nc(-c3ccncc3)n[nH]2)nc1 | 3 | 6 | 70* | 1 | 15 | 23µM* | ARNT Alpha ctr-2=5.1*
NNC(=O)c1ccc(O)cc1O | 1 | -91 | 56* | 0 | -88* | -8%
O=C(C[C@H]1CC[C@@H]2[C@H](COC[C@H](O)CN2Cc2cc(F)ccc2F)O1)NCc1ccc(Cl)cc1 | / | / | 0 | / | / | /
Cn1c(=Nc2ccccc2)sc2ccccc21 | 2 | 7 | 9 | 2 | -1 | /
CO[C@H]1CN(C)C(=O)c2cc(NS(=O)(=O)CC(F)(F)F)ccc2OC[C@H](C)N(Cc2cccnc2)C[C@@H]1C | / | / | + | / | / | -5%[42 µM]
O=C(NCc1ccc(F)cc1)[C@@H]1[C@@H](CO)[C@@H]2Cn3c(cccc3=O)[C@H]1N2 | / | / | -2 | / | / | /
COC(=O)C[C@@H]1C[C@H]2c3cc(N(C)C)ccc3O[C@H]2[C@@H](CO)O1 | / | / | 67* | / | / | -5%[42 µM]
O=C(c1cc(-c2ccccc2)on1)N1CCc2cccnc21 | / | / | / | / | / | -8%[38 µM]
COc1ccccc1N=Nc1[nH]c2ccc(C)cc2c1O | 0 | 7 | -3 | 0 | -3 | /
CSc1nc2ccc(NC(=O)C3=NNC(=O)CC3)cc2s1 | 0 | -11 | 1 | 2 | -9 | /
O=C(Oc1c(CN2CCOCC2)cc(Cl)c2cccnc12)c1cccs1 | -1 | -16 | 65* | 0 | -18 | -21%
Cc1oc(C(=O)O)cc1COc1cccc2cccnc12 | 0 | 1 | 59* | 0 | -5 | -22%
Cc1cccc(OCCN2C(=O)C(=O)c3cc(C)ccc32)c1 | -2 | -16 | 27 | 1 | -15 | /
c1ccc(-c2nnc(-c3ccccn3)nc2N2CCN(c3ccncc3)CC2)cc1 | / | / | / | / | / | 2.1µM*
CC1=Nn2c(nnc2-c2ccccn2)SC1 | -2 | -6 | 44* | 0 | -2 | -15%
